Inconclusive results are not listed. Where a call stands in place of a potency, no number is given. The source made the active and inactive calls. Calls come from the whole dose curve; as a rule, active = well fitted inhibition curve with a large enough effect; inconclusive = small, poorly fitted or top-dose-only effect; inactive = flat fitted curve, though single readings scatter.
target: Calcium and integrin-binding protein 1 (Homo sapiens) (UniProt Q99828); experiment: Primary qHTS for Identification of Calcium Integrin Binding Protein 1 (CIB1) Competitor (AID 1508620); settings: CIB1-GST / FITC-alphaIIb peptide fluorescence polarization; series mostly up to 114 µM; note: top concentration of the series differs between compounds
Sequence (Q99828 whole entry, looked up): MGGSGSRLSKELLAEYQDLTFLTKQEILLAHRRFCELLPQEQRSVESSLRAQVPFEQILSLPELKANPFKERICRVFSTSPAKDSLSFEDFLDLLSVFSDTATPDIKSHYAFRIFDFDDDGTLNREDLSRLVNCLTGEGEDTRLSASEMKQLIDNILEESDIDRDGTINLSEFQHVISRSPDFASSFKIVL
Summary of the method: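 Fluorescence polarization competition: GST-tagged CIB1 (1 uM final) preincubated with compound 15 min at room temperature, then FITC-labelled alphaIIb peptide (100 nM final) added. After 15 min at room temperature, polarization read at Ex 480/Em 540.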

Row | SMILES | Potency
1 | O=C(O)c1cccc(-c2cccc(-c3nn4c(=O)cc(N5CCNCC5)nc4s3)c2)c1 | inactive
2 | N#Cc1c(-c2ccc3c(c2)OCO3)no[n+]1[O-] | inactive
3 | Cc1ccc(CNc2nc(-c3ccccc3C(F)(F)F)nc3ccccc23)cc1 | inactive
4 | O=C(Nc1nnc(-c2ccco2)o1)c1ccncc1 | inactive
5 | O=C(Nc1cccnc1)c1ccco1 | inactive
6 | Cc1c(Cl)cccc1NS(=O)(=O)c1cc2c(cc1Cl)CCC(=O)N2 | inactive
7 | COc1ccc(-c2nc3ccccc3c(=O)n2Cc2ccccc2)cc1CNc1ccc(NC(C)=O)cc1 | inactive
8 | O=C(OCC#CCSc1nnc(-c2cccc3ccccc23)o1)C1CCCC1 | inactive
9 | Cc1ccc(CNc2ccc(N3CCNCC3=O)cc2)cc1 | inactive
10 | CCCCCCNC(=O)Nc1nnc(-c2ccncc2)s1 | inactive
11 | O=C(CNC(=O)c1ccccc1)N[C@H](C(=O)Nc1cc(C(F)(F)F)ccc1Cl)c1ccccc1 | inactive
12 | COc1ccc(-c2csc3ncnc(Sc4nnnn4C)c23)cc1 | inactive
13 | O=C(NCC#CCSc1nnc(-c2cccc3ccccc23)o1)c1cccs1 | inactive
14 | O=C(Nc1ccccn1)c1sc2ccc([N+](=O)[O-])cc2c1Cl | inactive
15 | O=C(COc1ccc(F)cc1)NCCc1nc2ccccc2[nH]1 | inactive
16 | CCNC(=O)c1ccc(-c2ccc3ncnc(NCc4ccc(C)o4)c3c2)o1 | inactive
17 | CCN(CC)c1cc2c(cc1S(=O)(=O)Nc1ccc(C)c(C)c1)CCC(=O)N2 | inactive
18 | CCN(CCc1cn(C)cn1)c1ncnc2ccc(-c3ccc4c(c3)OCO4)cc12 | inactive

Source: PubChem BioAssay (NCATS)
